Test results as given in PubChem BioAssay (NCATS).
Inconclusive results are not listed. Active and inactive are the calls of the source. Calls come from the whole dose curve; as a rule, active = well fitted inhibition curve with a large enough effect; inconclusive = small, poorly fitted or top-dose-only effect; inactive = flat fitted curve, though single readings scatter.

Columns and labels:
[1] = molecular target: Tyrosyl-DNA phosphodiesterase 1 (Homo sapiens) (UniProt Q9NUW8); assay: Confirmation Assay for Inhibitors of Tyrosyl-DNA Phosphodiesterase (TDP1) (AID 489007); settings: recombinant human TDP1 enzymatic activity, dose-response; note: potency is the fitted concentration of half-maximal effect; nearly all actives have a fitted effect of over 40% in size
Sequence of Tyrosyl-DNA phosphodiesterase 1 (Homo sapiens) (Q9NUW8 whole entry, looked up): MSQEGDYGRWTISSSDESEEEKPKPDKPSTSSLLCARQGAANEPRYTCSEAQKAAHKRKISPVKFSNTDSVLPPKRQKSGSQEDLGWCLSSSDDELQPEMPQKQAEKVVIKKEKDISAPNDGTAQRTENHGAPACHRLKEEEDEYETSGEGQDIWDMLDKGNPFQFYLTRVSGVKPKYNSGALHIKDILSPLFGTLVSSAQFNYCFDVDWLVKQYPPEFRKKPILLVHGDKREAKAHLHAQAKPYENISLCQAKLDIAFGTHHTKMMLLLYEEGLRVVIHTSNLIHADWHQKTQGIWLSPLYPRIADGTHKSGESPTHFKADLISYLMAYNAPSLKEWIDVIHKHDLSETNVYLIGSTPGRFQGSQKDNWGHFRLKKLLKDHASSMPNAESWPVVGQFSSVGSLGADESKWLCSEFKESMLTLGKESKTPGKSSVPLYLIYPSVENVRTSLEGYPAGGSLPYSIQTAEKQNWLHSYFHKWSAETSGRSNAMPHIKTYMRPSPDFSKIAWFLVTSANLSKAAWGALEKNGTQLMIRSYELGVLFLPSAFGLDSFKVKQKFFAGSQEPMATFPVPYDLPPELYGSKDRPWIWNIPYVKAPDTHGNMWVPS
Method in brief: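 AlphaScreen assay of tyrosine-FITC cleavage from a biotinylated DNA substrate (15 nM) by E. coli-expressed human Tdp1 (1 nM). Sequence: compound preincubation 15 min, reaction 5 min, bead detection 10 min, all at room temperature. No-enzyme wells give maximum signal.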

[2] = molecular target: Ubiquitin carboxyl-terminal hydrolase 1 (Homo sapiens) (UniProt O94782); assay: Inhibitors of USP1/UAF1: Pilot qHTS (AID 504865); note: nearly all actives have a fitted effect of over 35% in size; note: potency is the fitted concentration of half-maximal effect
Sequence of Ubiquitin carboxyl-terminal hydrolase 1 (Homo sapiens) (O94782 whole entry, looked up): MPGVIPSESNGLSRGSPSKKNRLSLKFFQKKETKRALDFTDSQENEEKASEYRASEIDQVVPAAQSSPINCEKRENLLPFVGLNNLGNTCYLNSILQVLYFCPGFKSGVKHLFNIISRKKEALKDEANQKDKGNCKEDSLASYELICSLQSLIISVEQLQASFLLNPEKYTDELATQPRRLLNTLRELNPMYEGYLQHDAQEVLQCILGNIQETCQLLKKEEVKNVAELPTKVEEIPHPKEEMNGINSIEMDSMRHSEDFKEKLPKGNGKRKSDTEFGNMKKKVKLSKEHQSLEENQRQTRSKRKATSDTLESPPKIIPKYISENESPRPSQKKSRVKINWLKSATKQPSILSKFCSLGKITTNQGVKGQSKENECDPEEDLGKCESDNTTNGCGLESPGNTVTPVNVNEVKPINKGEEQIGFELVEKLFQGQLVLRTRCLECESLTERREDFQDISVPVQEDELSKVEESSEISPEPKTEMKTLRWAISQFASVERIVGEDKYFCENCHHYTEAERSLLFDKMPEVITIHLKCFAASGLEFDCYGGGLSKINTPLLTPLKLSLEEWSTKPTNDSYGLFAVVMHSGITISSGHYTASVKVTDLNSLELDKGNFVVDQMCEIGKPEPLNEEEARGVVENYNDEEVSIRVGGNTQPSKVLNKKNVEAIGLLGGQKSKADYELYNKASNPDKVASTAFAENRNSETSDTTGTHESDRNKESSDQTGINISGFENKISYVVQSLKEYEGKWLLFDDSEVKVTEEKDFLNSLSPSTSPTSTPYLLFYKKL
Method in brief: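 USP1/UAF1 complex at 1 nM preincubated 15 min at room temperature with compound, then Ub-Rho substrate added at 150 nM final. Fluorescence (480/540 nm) read kinetically in 50 mM HEPES pH 7.8, 0.5 mM EDTA, 1 mM TCEP, 0.1 mg/ml BSA, 0.01% Tween-20.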

AA1029 = assay: qHTS profiling for inhibitors of Plasmodium falciparum proliferation (AID 504749); note: nearly all actives have a fitted effect of over 60% in size; settings: P. falciparum in erythrocytes, SYBR Green DNA, 72 h; series mostly up to 28.7 µM
Method in brief: (§1)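 Each compound contacts P. falciparum-infected red blood cells for 72 h at 37 C; lysis buffer (Tris, EDTA, saponin, Triton X, SYBR Green I) is added and fluorescence measured next morning; values normalized to controls.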

CP211 = assay: as above; settings: P. falciparum in erythrocytes, SYBR Green DNA, 72 h; series mostly up to 28.7 µM
Method in brief: as §1

CP215 = assay: as above; settings: P. falciparum in erythrocytes, SYBR Green DNA, 72 h; series mostly up to 28.7 µM
Method in brief: as §1

CP217 = assay: as above; settings: P. falciparum in erythrocytes, SYBR Green DNA, 72 h; series mostly up to 28.7 µM
Method in brief: as §1

CP260 = assay: as above; settings: P. falciparum in erythrocytes, SYBR Green DNA, 72 h; series mostly up to 28.7 µM
Method in brief: as §1

CP297 = assay: as above; settings: P. falciparum in erythrocytes, SYBR Green DNA, 72 h; series mostly up to 28.7 µM
Method in brief: as §1

CP315 = assay: as above; settings: P. falciparum in erythrocytes, SYBR Green DNA, 72 h; series mostly up to 28.7 µM
Method in brief: as §1

CP335 = assay: as above; settings: P. falciparum in erythrocytes, SYBR Green DNA, 72 h; series mostly up to 28.7 µM
Method in brief: as §1

DIV14 = assay: as above; settings: P. falciparum in erythrocytes, SYBR Green DNA, 72 h; series mostly up to 28.7 µM
Method in brief: as §1

DIV17 = assay: as above; settings: P. falciparum in erythrocytes, SYBR Green DNA, 72 h; series mostly up to 28.7 µM
Method in brief: as §1

FAB9 = assay: as above; settings: P. falciparum in erythrocytes, SYBR Green DNA, 72 h; series mostly up to 28.7 µM
Method in brief: as §1

ICS = assay: as above; settings: P. falciparum in erythrocytes, SYBR Green DNA, 72 h; series mostly up to 28.7 µM
Method in brief: as §1

JCK = assay: as above; settings: P. falciparum in erythrocytes, SYBR Green DNA, 72 h; series mostly up to 28.7 µM
Method in brief: as §1

N140 = assay: as above; settings: P. falciparum in erythrocytes, SYBR Green DNA, 72 h; series mostly up to 28.7 µM
Method in brief: as §1

PC15 = assay: as above; settings: P. falciparum in erythrocytes, SYBR Green DNA, 72 h; series mostly up to 28.7 µM
Method in brief: as §1

TAB113 = assay: as above; settings: P. falciparum in erythrocytes, SYBR Green DNA, 72 h; series mostly up to 28.7 µM
Method in brief: as §1

TAB165 = assay: as above; settings: P. falciparum in erythrocytes, SYBR Green DNA, 72 h; series mostly up to 28.7 µM
Method in brief: as §1

W2 = assay: as above; settings: P. falciparum in erythrocytes, SYBR Green DNA, 72 h; series mostly up to 28.7 µM
Method in brief: as §1

Measured: Potency

CCN(CC)C(=O)CC(c1ccc(OC)cc1)c1c(OC)cc(OC)c2c(-c3ccccc3)cc(=O)oc12 (stereo not drawn)
active: [1] 2.24 µM

Cc1cn([C@H]2CC(F)[C@@H](CO)O2)c(=O)[nH]c1=O (stereo partly drawn)
not listed: [1]
inactive: all other assays above

CNC1C(O)C(OC2C(N)CC(N)C(OC3OC(CN)=CCC3N)C2O)OCC1(C)O (stereo not drawn)
not listed: [1]
inactive: all other assays above

CO/N=C(/C(=O)N[C@H]1C(=O)N2C(C(=O)O)=C(COC(C)=O)CSC12)c1csc(N)n1 (stereo partly drawn)
active: [1] 8.91 µM | [2] 39.8 µM

CC1CCC(C(C)C)C(O)C1 (stereo not drawn)
not listed: [1]
inactive: all other assays above

CC[C@@H](C)C(N)C(=O)O (stereo partly drawn)
not listed: [1]
inactive: all other assays above

O=c1ccn(C2OC(COP(=O)(O)OC3C(CO)OC(n4ccc(=O)[nH]c4=O)C3O)C(O)C2O)c(=O)[nH]1 (stereo not drawn)
not listed: [1]
inactive: all other assays above
